# Assay outcomes deposited in PubChem by National Center for Advancing Translational Sciences (NCATS).
# Only some compounds are listed: those with a hit (about 5.3% of all), similar ones and a draw of the others.
# JMJD2A Tudor inh = blocks the human JMJD2A Tudor domain; actives 4.4% (n = 390,000); Potency, µM (doses to about 114 µM), without a hit: at the top dose activity change, negative = inhibition, hits mostly inhibitors; O75164; AlphaScreen JMJD2A-Tudor / H3K4me3 peptide binding; AID 504339; also: potency is read from the fitted curve at half-maximal effect; % is scaled to controls: 0 for no effect and ±100 for the full control effect; nearly all actives have a fitted effect of over 50% in size
# Six1-Eya2 blk = blocks human Six1 binding to Eya2. actives 0.56% (n = 360,000). AlphaScreen GST-Six1/His-Eya2 binding, biochemical; active compounds read low. Q15475+O00167. activity change, % (concentration not given with the values); in the data active = activity change below about -65%; inconclusive = mostly about -30% to -63%; also: % is scaled to controls: 0 for no effect and ±100 for the full control effect
#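 Six1/Eya2 binding was read as AlphaScreen signal after compounds were pinned into GST-Six1 plus His-tagged Eya2 (5X stock 250/500 nM) in pH 8.0 Tris/NaCl/TCEP buffer, beads added, then incubated 1 h, 37 C, dark.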
# BAZ2B block = BAZ2B (human) inhibition | Potency, µM (titrated, usually from 114 µM), inactives show at the highest dose activity change, negative = inhibition, hits mostly inhibitors | AID 504333 | AlphaScreen BAZ2B-H3K14Ac peptide displacement | actives 4.4% (n = 360,000); also: potency is read from the fitted curve at half-maximal effect; % is scaled to controls: 0 for no effect and ±100 for the full control effect; nearly all actives have a fitted effect of over 60% in size
#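 Multi-concentration screen (max 110 uM) measuring displacement of acetylated histone H3 peptide from BAZ2B by AlphaScreen, using 50 nM protein, 50 nM peptide and 10 ug/mL streptavidin donor plus Ni-chelate acceptor beads.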
# HP1b binding inh = HP1-beta chromodomain-methylated histone interaction inhibition. AlphaScreen HP1-beta / biotin-H3K9me3 peptide binding. Potency, µM (titrated, usually from 114 µM), without a hit: at the top dose activity change, negative = inhibition, hits mostly inhibitors. actives 0.56% (n = 390,000). AID 540317; also: potency is read from the fitted curve at half-maximal effect; nearly all actives have a fitted effect of over 70% in size
#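 Compound inhibition of the preformed complex between 50 nM HP1-beta and 50 nM biotinylated H3K9me3 peptide was read by AlphaScreen. Buffer was PBS pH 7.4 with 0.01% Tween-20. Incubations ran 30 min at room temperature, with 10 ug/mL donor/acceptor beads.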
# TDP1 inh = blocks human tyrosyl-DNA phosphodiesterase 1. actives 0.28% (n = 350,000). AID 485290. recombinant TDP1, AlphaScreen DNA substrate cleavage. Potency, µM (highest dose often 130 µM), inactives show at the highest dose activity change, negative = inhibition, usual class: inhibitors; also: potency is read from the fitted curve at half-maximal effect; % is scaled to controls: 0 for no effect and ±100 for the full control effect; nearly all actives have a fitted effect of over 40% in size
# Target sequence (Q9NUW8 whole entry, looked up): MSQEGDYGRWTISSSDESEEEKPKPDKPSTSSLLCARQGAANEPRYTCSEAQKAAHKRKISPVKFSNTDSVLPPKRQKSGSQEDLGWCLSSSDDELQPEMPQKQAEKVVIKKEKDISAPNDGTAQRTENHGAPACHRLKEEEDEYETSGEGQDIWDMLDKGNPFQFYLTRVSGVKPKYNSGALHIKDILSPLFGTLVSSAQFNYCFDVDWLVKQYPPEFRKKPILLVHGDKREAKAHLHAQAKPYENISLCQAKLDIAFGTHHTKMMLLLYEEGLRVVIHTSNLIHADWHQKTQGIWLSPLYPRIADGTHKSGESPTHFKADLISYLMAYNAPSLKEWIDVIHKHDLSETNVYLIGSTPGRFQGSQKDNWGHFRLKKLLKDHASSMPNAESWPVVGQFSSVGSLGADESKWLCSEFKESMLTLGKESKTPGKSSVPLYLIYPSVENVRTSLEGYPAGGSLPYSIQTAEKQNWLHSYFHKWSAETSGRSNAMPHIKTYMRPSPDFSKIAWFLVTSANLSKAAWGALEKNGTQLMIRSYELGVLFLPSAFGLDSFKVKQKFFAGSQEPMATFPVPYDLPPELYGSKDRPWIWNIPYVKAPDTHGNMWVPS
#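 AlphaScreen read-out: signal falls as enzyme removes the 3' tyrosine-FITC from a 5'-biotinylated DNA oligo (15 nM, 5 min, RT). Enzyme was E. coli-made recombinant Tdp1 at 1 nM, exposed to compound for 15 min beforehand; beads 10 ug/ml, 10 min.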
# CtBP-E1A blk = blocks the CtBP interaction with E1A; AlphaScreen GST-E1A/His-CtBP binding, 1536-well; active compounds read low; activity change, % (concentration not given with the values); actives 0.49% (n = 340,000); in the data active = activity change below about -65%; inconclusive = mostly about -30% to -63%; also: % is scaled to controls: 0 for no effect and ±100 for the full control effect
#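 AlphaScreen with 125 nM GST-E1A and 125 nM His-CtBP (5X stocks) in Tris pH 8.0, 300 mM NaCl, BSA, Tween 20, TCEP. Compounds preincubated 2 h at 37 deg C, then glutathione donor/nickel acceptor beads added for 1 h at 37 deg C in dark.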
# * = called active by the depositor; ? = inconclusive; nt = no result given; [ ] = remark or other dose. Unless noted, calls follow the shape of the dose curve; as a rule, active = well fitted inhibition curve with a large enough effect; inconclusive = small, poorly fitted or top-dose-only effect; inactive = no such curve, though single readings can be large or run the other way.
SMILES,JMJD2A Tudor inh,Six1-Eya2 blk,BAZ2B block,HP1b binding inh,TDP1 inh,CtBP-E1A blk
COc1cccc(NC(=S)N2CCN(c3ccccn3)CC2)c1,89µM*,-3,-10%,8%,1%,-5
CN1CCc2c(sc3c2C(=O)NC(c2ccco2)N3)C1 (stereo not drawn),-16%,-13,nt,20%,6%,-6
O=C(NC(=S)Nc1ccc(Cl)c(C(=O)O)c1)c1cccc(COc2ccccc2)c1,?,-6,1%,-18%,2%[56.1 µM],-18
C=CCn1c(SCC(=O)c2ccccc2)nnc1-c1ccc2c(c1)OCO2,35µM*,-9,?,-19%,-2%,10
CC(=NNC(=S)Nc1ccc(C)cc1)c1ccccn1,79µM*,-85*,nt,?,nt,-8
COc1ccccc1OCc1nc(C#N)c(N2CCCC2)o1,-21%,-5,-35%,-4%,6%,-15
CCn1c(SCC(=O)Nc2cc(C)ccc2F)nnc1-c1ccccc1O,-1%,nt,2%,33%,-1%,nt
CCOc1ccc(-c2nc(CSCC(=O)N3CCN(c4cccc(C(F)(F)F)c4)CC3)c(C)o2)cc1,?,nt,-22%,22%,2%,nt
NC(=O)CC(NSc1ccccc1[N+](=O)[O-])C(=O)O (stereo not drawn),35µM*,1,?,-8%,9%,0
C#CCOCCOCCOCCNc1nc(N2CCN(C(=O)[C@H]([C@@H](C)CC)n3cc(CCCCN)nn3)CC2)nc(N2CCN(C(=O)[C@H](CCCCN)n3cc(CCC(=O)O)nn3)CC2)n1,5%,5,-22%,28%,1%,1
CN1c2ccccc2Sc2cc(N)ccc21,32µM*,-23,28µM*,?,nt,?
O=c1[nH]cc(-c2ccccc2)c(=O)[nH]1,-4%,-3,-6%,35%,-3%,nt
CSc1nn(CC(=O)Nc2ccc(C)cc2C)c(N)c1S(=O)(=O)c1ccc(Cl)cc1,-25%,nt,-2%,15%,10%,nt
COC(=O)c1[nH]c(C)c(/C(O)=C2\C(=O)C(=O)N(CCN(C)C)C2c2ccc(C)o2)c1C (stereo not drawn),35µM*,-9,-33%,8%,-7%,-3
Cc1cccc(CNc2ccnc(-c3ccc(N(C)C)cc3)n2)c1,nt,nt,nt,nt,24%[56.1 µM],nt
O=C(NCCCc1ccccc1)c1ccc(F)cc1,2%,1,10%,67%,-16%,-1
CC(N)c1csc(Nc2ccc(C(=O)NCCCO)cn2)n1 (stereo not drawn),nt,-69*,nt,nt,nt,-83*
CCC(C(=O)NCc1ccco1)n1nc(-c2ccc(OC)cc2)ccc1=O (stereo not drawn),?,-11,50µM*,-32%,-2%,-2
CSc1ccc(C2c3c(oc4cc(C)cc(C)c4c3=O)C(=O)N2CCO)cc1 (stereo not drawn),-8%,nt,-5%,15%,0%,nt
CC(=O)N1CCN(c2ccc(C(N)=O)cc2[N+](=O)[O-])CC1,-3%,-5,-8%,42%,0%,4
C#CCCCO/N=C1/C[C@@H](O)[C@@H](O)[C@@H]2[C@@H]3C(=O)N(c4cccc(Oc5ccccc5)c4)C(=O)[C@H]3CC[C@H]12,nt,nt,nt,nt,8%[21 µM],nt
O=C(NCc1cccc(F)c1)C1=Cc2cc(Br)ccc2OC1,-2%,nt,0%,26%[57 µM],4%,nt
Cc1ccc2c(c1)N(C(=O)CSc1nncn1C)C(C)(C)c1ssc(=S)c1-2,79µM*,?,nt,-33%,12%,?
O=S(=O)(c1cccc(C(F)(F)F)c1)n1c(/C=C/c2ccccc2)nc2ccccc21,-9%,nt,6%,23%,-5%,nt
COc1ccc2[nH]c(C)c(CN3CCC(C)CC3)c(=O)c2c1,-18%,5,-6%,17%,-2%,9
SMILES,JMJD2A Tudor inh,Six1-Eya2 blk,BAZ2B block,HP1b binding inh,TDP1 inh,CtBP-E1A blk
CCc1ccc(NC(=O)c2cc(-c3ccc(F)cc3)on2)cc1,-8%,5,-9%,6%[57 µM],0%,nt
Cc1ccc(S(=O)c2ccc(NC(=O)C3CC3)cc2C#N)cc1 (stereo not drawn),14µM*,8,-1%,-18%,-2%,9
COc1cccc(C(NC(C)=O)c2nc(-c3cccc4cccnc34)cs2)c1 (stereo not drawn),nt,0,nt,nt,nt,0
CCc1nnc2c3ccccc3nc(Nc3ccccc3OC)n12,-6%,nt,-2%,10%,5%,nt
COc1ccc(-c2csc(NCc3ccco3)n2)cc1,79µM*,-14,50µM*,?,7%,-6
COc1ccc(Cc2nnc(N/N=C/c3ccc(Br)cc3)[nH]c2=O)cc1OC,-20%,-1,?,56%,3%,4
CN(C)c1ccc(C(CNC(=O)c2ccccc2Br)c2c[nH]c3ccccc23)cc1 (stereo not drawn),-21%,-1,14µM*,24%,-3%,-2
COc1ccccc1N1CCN(/N=C/c2c(C)nn(-c3ccccc3)c2C)CC1,40µM*,?,28µM*,18µM*,11%,?
Oc1c(C(c2ccc(Cl)cc2)N2CCOCC2)sc2nc(-c3ccco3)nn12 (stereo not drawn),-18%,nt,-11%,81%,3%,nt
CS(=O)(=O)c1ccccc1-c1nnc(NC(=O)c2cccc(N3C(=O)CCC3=O)c2)o1,2.5µM*,-9,79µM*,13%,6%,0
N=c1c(C(=O)NCc2ccco2)cc2c(=O)n3ccccc3nc2n1CCc1ccccc1,-24%,-78*,nt,22%,4%,-67*
